In all, about 1,200 compounds went through this assay and about 290 (24%) were called active. Inconclusive results (about 9%) are left out. No rule for the calls is given here. Not all results are given here. Entries with a potency or affinity are not part of this list.
Assay: LCL viability reduction – cell-based, plate reader, cherry-picks, set 2, cytotoxicity control, dose response (AID 504882)
Settings: EBV lymphoblastoid cells (LCL) viability; series mostly up to 19.5 µM

Structure (SMILES) | outcome
Cc1ccc(-c2cc(N)n3nc(-c4ccc(C)cc4)cc3n2)cc1 | inactive
Fc1ccc2[nH]c3c(N4CCN(c5ccccc5)CC4)ncnc3c2c1 | inactive
O=[N+]([O-])c1ccc2ncnc(N3CCN(Cc4ccc5c(c4)OCO5)CC3)c2c1 | inactive
CC(C)(C)OC(=O)N1Cc2ccccc2C[C@H]1C(=O)NCC(=O)Nc1ccc2c(c1)OCCO2 | inactive
O=C(C1CCCCC1)N1CCN(c2ncccn2)CC1 | inactive
COC(=O)c1ccccc1NC(=O)CC(=O)Nc1ccccc1C(=O)OC | inactive
O=C(NCCCN1CCCCC1)c1ccc2c(c1)NC(=O)c1ccccc1S2 | inactive
CCOc1ccc(NC(=O)c2ccc(N3CC4CC(C3)c3cccc(=O)n3C4)c(NC(=O)c3cccnc3)c2)cc1 (stereo not given) | inactive
CSc1ccccc1OCc1cc(C(=O)N2CCC[C@H]2C(N)=O)no1 | inactive
COC(CNC(=O)c1ccc(N2CCC3(CC2)OCCO3)c([N+](=O)[O-])c1)OC | inactive
Cc1ccnc(NC(=O)c2ccc(C(=O)c3ccccc3)cc2)c1 | inactive
COc1ccc(C(=O)Nc2cc(C)c(NC(=O)c3ccccc3OC)cn2)cc1 | inactive
COc1ccccc1-c1ccccc1C1=CC(=O)CC(C)(C)C1=O | inactive
COc1ccc(C2=NN(C(=O)CSC3=NN4CCCC(=O)N=C4S3)C(c3cccc(OC)c3OC)C2)cc1 (stereo not given) | inactive
O=C(O)c1ccc(N/N=C/c2cc3cc4c(cc3nc2Cl)OCCO4)cc1 | inactive
Clc1ccc(-c2ccnc(Oc3ccc4ccccc4c3)n2)cc1 | inactive
CCOC(=O)[C@H]1[C@H]2COc3ccc(OC)cc3[C@@H]2N2C(=O)CN(C)C(=O)[C@@]12C | inactive
CN(C)CCCC1(c2ccc(F)cc2)OCc2cc(C#N)ccc21 (stereo not given) | inactive
CC1(C)Cc2nc3sc4c(SCC(=O)O)ncnc4c3cc2CO1 | inactive
COc1ccc(C=C2OC(=O)C(C(C)=O)=C2O)cc1 | inactive
COc1ccc(-c2oc3ncnc(NCCN4CCOCC4)c3c2-c2ccc(OC)cc2)cc1 | inactive
CCN(CC(=O)Nc1ccc(NC(C)=O)cc1)C(=O)c1cccnc1Sc1ccc(C)c(C)c1 | inactive
COc1ccc(N2Cc3cccc(C(=O)NC(C)CCc4ccco4)c3C2=O)cc1 (stereo not given) | inactive
COc1ccc(-c2cc(C(=O)N3CCCC3)no2)cc1 | inactive
CC(Sc1nc(-c2ccc(F)cc2)cs1)C(=O)N1c2ccccc2CC1C (stereo not given) | inactive
Cc1ccc(CN2C(=O)CCC2C(=O)NCCCN2CCC(C)CC2)cc1 (stereo not given) | inactive
Cc1cnc(NC(=O)c2ccc(OCC3CCCO3)cc2)s1 (stereo not given) | inactive

Structure (SMILES) | outcome
CCN(CC)S(=O)(=O)c1ccc(N=NC2=C(O)CCCC2=O)cc1 | inactive
CCN(CC)S(=O)(=O)c1cccc(-n2c(O)c(C=Nc3ccccc3C(=O)O)c3ccccc3c2=O)c1 | inactive
O=C(O)c1ccc(N/N=C/c2ccc3ncccc3c2)cc1 | inactive
COc1ccc(C(=O)CN(CCC(=O)O)S(=O)(=O)c2ccc([N+](=O)[O-])cc2)cc1 | inactive
O=C(NCCc1ccccc1)c1ccc2nccnc2c1 | inactive
CCN(C(=O)CSc1nnc(Nc2cccc(C)c2C)s1)C1CCS(=O)(=O)C1 (stereo not given) | inactive
CCCC(C)NC(C)C(=O)NC1CCCC1 (stereo not given) | inactive
COCCNC(=O)C1CCC(CNS(=O)(=O)c2ccccc2)CC1 (stereo not given) | inactive
Cc1ccc(-c2nnn(CC(=O)N(Cc3ccco3)C(C(=O)NC(C)(C)C)c3ccncc3)n2)o1 (stereo not given) | inactive
COCCCNC(=O)CN1C(=O)COc2ccc(S(=O)(=O)N3CCOCC3)cc21 | inactive
O=C(CN1C(=O)c2ccccc2S1(=O)=O)c1ccccc1F | inactive
CN(Cc1ccccc1)c1nc(N)c([N+](=O)[O-])c(NCc2ccccc2)n1 | inactive
CCCCCn1c(N2CCOCC2)nc2c1c(=O)n(CC(N)=O)c(=O)n2C | inactive
NC(=O)N/N=C/c1ccc(N2CCOCC2)s1 | inactive
CCCCCC(=O)N1C[C@@H](O)[C@H](n2cc(C3CC3)nn2)C[C@@H]1c1ccc(C)cc1 | inactive
CCN1CCN(Cc2ccc(NC(=O)c3ccc(C)c(NC(=O)c4cccc5[nH]ccc45)c3)cc2C(F)(F)F)CC1 | inactive
CCN1CCN(Cc2ccc(NC(=O)c3ccc(C)c(NC(=O)N4CCNC4=O)c3)cc2C(F)(F)F)CC1 | inactive
COc1ccc(/C(CC2OC(=O)c3ccccc32)=N\NC(N)=O)cc1 (stereo not given) | inactive
c1ccc2c(-c3ccncc3)c[nH]c2c1 | inactive
C[C@@H]1CN([C@@H](C)CO)C(=O)c2cc(NC(=O)Nc3ccccc3)ccc2O[C@H]1CN(C)C(=O)Nc1cccc2ccccc12 | inactive
c1ccc(C2c3[nH]c4ccccc4c3CCN2Cc2cccn2-c2ccccn2)nc1 (stereo not given) | inactive
COc1ccccc1NC(=O)C(=O)N/N=C(\C)CC(=O)Nc1ccccc1C(F)(F)F | inactive
COc1ccc(C(=O)N2CC(=O)Nc3ccccc32)cc1S(=O)(=O)N1CCCC1 | inactive
COc1ccc(N2C(=O)CC(Sc3nnc(-c4ccccc4)o3)C2=O)cc1 (stereo not given) | inactive
COc1cc(OC)cc(-c2c(C#Cc3ccsc3)c3cc(-c4cc(OC)c(OC)c(OC)c4)ccc3n2C)c1 | inactive
Cc1nc(N)nc(SCc2ccc([N+](=O)[O-])cc2)c1N | inactive
COCCCn1cnnc1SCC(=O)Nc1ccc(S(=O)(=O)N2CCCC2)cc1 | inactive

Structure (SMILES) | outcome
O=C(CCN1CCC(c2ccccc2)C1)c1ccc2c(c1)OCCO2 (stereo not given) | inactive
COCCn1c(C)cc(C(=O)COC(=O)C23CC4CC(CC(O)(C4)C2)C3)c1C | inactive
CC(C)OCCCNC(=O)C1CCC(CNS(=O)(=O)c2ccccc2)CC1 (stereo not given) | inactive
COC(=O)c1cc2n(n1)CCN(Cc1ccccc1Cl)C2=O | inactive
COc1ccc(OC)c2c1sc(=NC(=O)c1ccco1)n2C | inactive
c1ccc(-n2nnc3c(N4CCOCC4)ncnc32)cc1 | inactive
CCc1cc2c(Sc3nc4ccccc4s3)ncnc2s1 | inactive
Cc1ccc(CNC(=O)C2CCN(S(=O)(=O)c3c(C)noc3/C=C/c3ccco3)CC2)cc1 | inactive
COc1cc(Cl)cc(C(c2c(C(=O)O)[nH]c3ccccc23)c2c(C(=O)O)[nH]c3ccccc23)c1O | inactive
Cn1cccc1C(=O)OCC(=O)Nc1ccc2c(c1)OCO2 | inactive
Cc1ccc(C(=O)N2CCN(c3ccc(NC(=O)CSc4ccc(Cl)cc4)cc3)CC2)cc1 | inactive
O=C(Nc1cccc(Cl)c1)Nc1cccc(C(=O)O)c1 | inactive
CC1CCN(c2ccc(-c3ccc(NC(=O)C(F)(F)F)cc3)nn2)CC1 | inactive
CSc1ccccc1NC(=O)CN1CCCCC1C (stereo not given) | inactive
Cc1ccnc(NC(=O)c2cccc(NC(=O)c3ccc(Cl)c(Cl)c3)c2)c1 | inactive
Cn1cccc1CC(=O)NNC(=S)Nc1ccccc1Cl | inactive
CC(=O)NC(CCS(C)(=O)=O)C(=O)Nc1ccc(Cl)c(Cl)c1 (stereo not given) | inactive
S=C(NN=C1C2CC3CC(C2)CC1C3)Nc1ccccc1 | inactive
COc1ccccc1NC(=S)NN=C(C)c1ccccn1 | inactive
Cc1ccc(NC(=S)NCc2cccs2)cc1 | inactive
COCCCNCC1C(Oc2ccc(Cl)cc2)C(=O)N1c1ccccc1C (stereo not given) | inactive
O=c1cc(Cl)nc2ccccn12 | inactive
CCCc1nc(SCC(=O)NCc2ccco2)c2c(=O)n(C)c(=O)n(C)c2n1 | inactive
COC(=O)[C@@]1(Cc2ccccc2)[C@H]2C(=O)N(Cc3ccccc3)C(=O)[C@H]2[C@H]2CN=C(SCc3ccc(Cl)cc3)N21 | inactive
CCOCCCNC(=O)CN1C(=O)/C(=C\c2ccc(C)cc2)Sc2ccccc21 | inactive
O=C1NC(c2cccc(OCc3ccccc3)c2)Nc2ccccc21 (stereo not given) | inactive
COc1ccccc1C1(CC(=O)O)CCOC(C)(C)C1 (stereo not given) | inactive

Structure (SMILES) | outcome
Clc1cccc(CN2CCCCCC2)c1 | inactive
O=C(c1ccccc1Br)N1CCN(Cc2ccc3c(c2)OCO3)CC1 | inactive
Fc1cccc(Cl)c1/C=N/n1c(-c2cccnc2)n[nH]c1=S | inactive
Cn1c(-c2ccccc2)cnc1SCC(=O)N1CCCCC1 | inactive
COc1ccc([C@H]2N[C@]3(CCCN(Cc4ccco4)C3=O)[C@H]3C(=O)N(Cc4ccccc4)C(=O)[C@@H]23)cc1 | inactive
Cc1nn(-c2ccccc2)c(Cl)c1C(=O)N1CCN(c2ncnc3c2cnn3-c2ccccc2)CC1 | inactive
COc1ccc(/C=C2\N=C(C)OC2=O)cc1[N+](=O)[O-] | inactive
Cc1ccc(N2C(=O)c3ccccc3C2Nc2cccnc2)nc1 (stereo not given) | inactive
C=CCN=C1NN=C(c2cc(C)n(CCOC)c2C)CS1 | inactive
COc1ccc(-c2nc(CN3CCC(C(=O)N4CCOCC4)CC3)c(C)o2)cc1C | inactive
Cc1cc2ccccc2n1CCNC(=O)COc1ccc2ccccc2c1 | inactive
Cc1ccccc1C(=O)c1c[nH]c(C(=O)NCc2ccco2)c1 | inactive
O=C1c2ccccc2C(O)N1Cc1ccccc1 (stereo not given) | inactive
Nc1ncnc2c1c(-c1ccc(Oc3ccccc3)cc1)cn2C1CCCC1 | inactive
CN1CCN(C(=O)C2=C[C@@H](C(C)(C)C)C[C@@H](OCc3ccc(CO)cc3)O2)CC1 | inactive
COc1ccc(C(CNC(=O)Nc2ccccc2)N2CCN(C)CC2)cc1 (stereo not given) | inactive
CC1CN(c2cc(=O)n(-c3ccccc3)c(=O)[nH]2)CC(C)O1 (stereo not given) | inactive
N#CCCn1cc(C(=O)Nc2ccccn2)c(-c2ccccc2)n1 | inactive
Cc1ccc(NC(=O)C(=O)Nc2ccccn2)cc1 | inactive
O=C(Nc1ccccn1)NC1CCCCC1 | inactive
COc1ccc(OCC(=O)Nc2nccs2)cc1 | inactive
O=[N+]([O-])c1ccc(N2CCN(Cc3cccc([N+](=O)[O-])c3)CC2)cc1 | inactive
Cc1ccc(C2=C/C(=C\c3cccnc3)C(=O)O2)cc1 | inactive
CCOc1ccc(N(C(C)C(=O)N2CCCCCC2)S(C)(=O)=O)cc1 (stereo not given) | inactive
